Where “and” joins values, the source holds several entries; their conditions need not be identical. Equal values may be shown once. The campaign covered roughly 360,000 compounds. About 3,500 (0.97%) were called active.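 The calls were made as follows: active = activation above a per-plate cutoff, the mean activation of sample wells on that plate plus 3 SD (cut at about 8% in these data); inactive = the rest.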 What follows is part of a selection rich in actives, with near analogues and random picks from the rest. More than one record can exist for a structure, and the calls need not agree.

Chain of Melanocortin receptor 4 (Homo sapiens) (P32245 whole entry, looked up): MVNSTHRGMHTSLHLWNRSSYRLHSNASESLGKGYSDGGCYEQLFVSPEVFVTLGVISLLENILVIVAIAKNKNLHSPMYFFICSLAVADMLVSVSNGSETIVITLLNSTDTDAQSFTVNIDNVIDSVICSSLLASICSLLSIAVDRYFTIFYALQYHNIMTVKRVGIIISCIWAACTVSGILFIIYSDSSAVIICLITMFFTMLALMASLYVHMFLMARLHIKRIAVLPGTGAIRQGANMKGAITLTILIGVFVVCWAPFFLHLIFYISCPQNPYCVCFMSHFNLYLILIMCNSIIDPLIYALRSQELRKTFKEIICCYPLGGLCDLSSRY

This experiment concerns the target Melanocortin receptor 4 (Homo sapiens) (UniProt P32245). The experiment in a line: MC4R agonists recruiting beta-arrestin, primary screen, cell-based, luminescence, agonist arm of biased-ligand search (AID 540308). The settings on record: U2OS MC4R beta-arrestin complementation, at 8.9 µM, stronger effect = higher value, percent of melanotan II response, DMSO zero.
Turning to `CCc1ccc(CN(C)C(=O)C2CCC(=O)N(Cc3cccc(OC)c3)C2)nc1` (configuration not stated), the activation is -1.43% (inactive). For `CC(C)(C)CC(=O)Nc1nc(C(N)Cc2ccc(C(F)(F)F)cc2)cs1` (configuration not stated) the value was 9.49% (active); for `COc1cc(NC(=O)c2[nH]cnc2C(N)=O)cc(C(=O)Nc2cccc(C(F)(F)F)c2)c1`, 1.84% (inactive).

As for `Cc1ccc(C)c(C(=O)COC(=O)Cn2[nH]c(=O)c3ccccc3c2=O)c1`, the activation is -1.85% (inactive).

Regarding `COc1ccccc1N1CCN(C(=O)c2cn(-c3ccccc3)nc2-c2cccnc2)CC1`, the activation is 0.24% (inactive). On to `CC(OC(=O)c1ccc([N+](=O)[O-])cc1)C(=O)NCC1CCCCC1` (configuration not stated), for which the activation was -1.32% (inactive). For the molecule `CCOC(=O)c1c(-c2ccccc2)oc2cc(Br)c(O)c(C=O)c12`, the activation was 48% (active).

Turning to `CN(C)CCNC(=O)c1cccc(-c2cnc3c(NC=O)cc(-c4cccc(C(F)(F)F)c4)cn23)c1`, the activation was 13.3% (active).

As to `CC(=O)c1ccc(N2CCN(C(=O)CCNC(=O)Cn3ccc4ccccc4c3=O)CC2)cc1`, the activation is 2.35% (inactive).

`CCc1nc2c(OCc3cccc(OC)c3)cccn2c1N(C)C(=O)C(C)C`: the activation was 1.4% (inactive).

As to `CCCNC(=O)c1cc(C2CCCCN2S(=O)(=O)c2cn(C)cn2)on1` (configuration not stated), the activation is -0.95% (inactive). As for `CCc1nc2c(OCCOc3ccccc3)cccn2c1N(C=O)Cc1ccc(OC)cc1`, the figure is -1.25% (inactive); as for `COc1cc(NC(=O)c2cncc(-c3ccc(C#N)cc3)c2)cc(C(=O)Nc2cccc(C(F)(F)F)c2)c1`, 2.04% (inactive) and 10.5% (active); as for `O=C(Nc1ccc(Cl)cc1)c1csc([C@H]2C[C@H](O)[C@@H](CO)O2)n1`, -0.15% (inactive). As for `Cc1c(C(=O)NCc2ccc(C#N)cc2)sc(=O)n1Cc1ccc(C(=O)N(C)C)cc1`, the figure is 1.47% (inactive); as for `Cc1cc(C)cc(NS(=O)(=O)Cc2ccccc2)c1`, 0.25% (inactive); as for `Cc1ccc(O)c(NC(=S)NC(=O)COc2ccc(Br)cc2)c1`, 19.5% (active). For `CN(C)CCN(C(=O)C1=COCCO1)c1nc2ccc(Cl)cc2s1` the value was 1.13% (inactive). As to `CCCS(=O)(=O)NC(=O)C1(C)CCCN(C(=O)c2cc(C)on2)C1` (configuration not stated), the activation was 1.12% (inactive).

With `CCn1c(SCC(=O)Nc2cccc(F)c2)nnc1-c1cc2cc(Br)ccc2o1`, the activation was 14.9% (active).

`CC(=O)c1ccc(-c2cnc3c(NC=O)cc(-c4cccc(NS(C)(=O)=O)c4)cn23)cc1`: the activation is -0.24% (inactive).

As to `O=C(NCc1cccc(C(F)(F)F)c1)c1ccc2sc(COCCO)nc2c1`, the activation was -1.45% (inactive). As to `CC(C)c1ccc(CC(=O)N2CCC2(C)C(=O)NS(=O)(=O)c2ccc(C(C)(C)C)cc2)cc1` (configuration not stated), the activation was 0.36% (inactive).

For `O=C(c1ccccc1Oc1ccccc1)N1CCN(c2ccc(F)cc2)CC1`, the activation is -0.88% (inactive). Consider `COC(=O)c1ccc(NCc2cc(O)ccc2O)cc1`, for which the activation is -1.55% (inactive).

Turning to `COc1ccc(NC(=O)CN(C)C(=O)c2ccc(COc3ccccc3)o2)cc1`, the activation was -0.54% (inactive). On to `CC(=O)Nc1cccc(-c2cc(NC=O)c3ncc(-c4ccc(F)c(Cl)c4)n3c2)c1`, for which the activation was 5.15% (inactive).

As for `O=C(Nc1nnc(COc2ccccc2)s1)Nc1ccccc1F`, the activation is -0.21% (inactive). As for `CNC(=S)N/N=C/c1ccc(OCc2ccccc2)c(Br)c1`, the activation was 8.56% (active).

Consider `CCCS(=O)(=O)NC(=O)C1(C)CCCN(C(=O)c2cccs2)C1` (configuration not stated), for which the activation is -0.48% (inactive).

With `O=C(NCc1cccnc1)c1cc(C2CCCN(C(=O)C3CCCCC3)C2)on1` (configuration not stated), the activation was 0.25% (inactive).

As to `Cc1ccc(Cn2c(C)c(C(=O)NCc3ccccc3C(F)(F)F)sc2=O)cc1`, the activation was 0.28% (inactive). For `CCCCC(=O)N(C)c1c(CC)nc2c(OCc3ccc(Cl)cc3Cl)cccn12` the value was 0.75% (inactive). For `C/C(=N\NC(=O)COc1c(C)cccc1C)c1cccs1` the value was 12.1% (active); for `CC(=O)Nc1cncc(-c2ccccc2CO)n1`, -1.61% (inactive). For `Oc1ccccc1N1CCN(c2ncnc3sc(-c4ccccc4)cc23)CC1` the value was 14.4% (active). In the case of `COc1ccc(C(NC(=O)C2CCN(CCCc3ccccc3)CC2)c2cccs2)cc1` (configuration not stated), the activation was 0.65% (inactive). For `COc1ccc(/C=N/NC(=O)Nc2ccc3nsnc3c2)c(OC)c1` the value was 13.5% (active); for `COc1ccc(C(=O)OCC(=O)NCCCc2ccccc2)cc1OC`, 1.24% (inactive); for `CCc1nc2c(OCC(N)=O)cccn2c1N(C)C(=O)c1ccc(OC)cc1`, -1.44% (inactive). As for `COc1ccc(-c2noc(COc3ccc(Cl)c(C)c3)n2)cc1`, the figure is 9.56% (active). As for `Cc1ccc(C)c(N2CCN(C(=O)CCCCCn3c(=S)[nH]c4ccc(N5CCOCC5)cc4c3=O)CC2)c1`, the figure is -2.66% (inactive); as for `OC[C@@H]1CN(C2CCCC2)C[C@H](n2cnc3c(NC4CCC4)ncnc32)O1`, -0.37% (inactive); as for `CC12CCC(=O)C=C1CCC1C2C(O)CC2(C)C1CCC2(O)C(O)CO` (configuration not stated), -0.23% (inactive). On to `Cc1ccc2nc(-c3ccccn3)cc(C(=O)Nc3ccc4c(c3)OCO4)c2c1`, for which the activation was 8.55% (active). For the molecule `COc1cc(C#Cc2ccc3cc(CCCO)oc(=O)c3c2)cc(OC)c1`, the activation was -2.63% (inactive).

With `CCCNC(=O)C1(C)CCN(C(=O)c2cc(F)ccc2C)C1` (configuration not stated), the activation was -0.94% (inactive). For `CC(=O)NN=C(C)c1ccc(NC(=O)C2CC2)cc1` the value was -0.71% (inactive); for `NC(c1csc(NC(=O)Nc2cccc(C(F)(F)F)c2)n1)C1CCCCC1` (configuration not stated), 6.14% (inactive); for `COc1ccc(C(CCNCc2ccccc2F)c2ccc(F)cc2)cc1` (configuration not stated), 2.17% (inactive). For `CC(C)(C)c1ccc(S(=O)(=O)NC(=O)C2(C)CCN2C(=O)CC2CC2)cc1` (configuration not stated) the value was -2.01% (inactive); for `Cc1ccc(S(=O)(=O)NCCC(=O)Nc2cccc(S(N)(=O)=O)c2)cc1C`, -1.36% (inactive); for `COc1cc(NC(=O)c2ccc(-c3csc(C)n3)cc2)c(OC)cc1Cl`, 9.13% (active). Regarding `CC1(C(=O)NS(=O)(=O)c2ccc(C#N)cc2)CCN1C(=O)c1ccc(C2CCCCC2)cc1` (configuration not stated), the activation is -2.29% (inactive). As for `CCOC(=O)c1nn(-c2ccccc2F)c2nc(Nc3ccccc3)cc(=O)n12`, the figure is 10.2% (active). For the molecule `OC(c1ccccc1)c1nc(/C=C/c2ccc(C(F)(F)F)cc2)cs1` (configuration not stated), the activation is 1.43% (inactive). For `CCCn1c(C)cc(/C=C(\C#N)C(=O)OCC(=O)Nc2cc(OC)c(OC)c(OC)c2)c1C` the value was 1.33% (inactive).

`COc1cccc(CNCCc2c[nH]c3ccccc23)c1OCc1ccccc1F`: the activation is 10.3% (active). With `Cc1ccc(C(NC(=O)C2CCN(CCOc3ccc(Cl)cc3Cl)CC2)c2ccccn2)cc1` (configuration not stated), the activation is 4.91% (inactive). With `CCCNC(=O)c1cc(C2CCCN(C(=O)c3ccc4c(c3)CCO4)C2)on1` (configuration not stated), the activation is -0.64% (inactive). As for `Cc1ccccc1OCC(=O)Nc1nc(C)c(C(=O)N(C)C)s1`, the activation was -2.42% (inactive). As for `COc1ccc(-c2ccc(C(=O)NCCN3CCOCC3)c3occc23)c(C)c1`, the figure is -2.32% (inactive); as for `Cc1ccc(NC(=S)NC(=O)c2ccc(-c3ccccc3)cc2)cc1`, 8.85% (active). Turning to `CC1=C(C/C=C(\C)CCCC(C)CCCC(C)CCCC(C)C)C(=O)c2ccccc2C1=O` (configuration not stated), the activation is -1.56% (inactive). For `Cc1ccc(NS(=O)(=O)c2cc3c(cc2Br)NC(=O)CO3)cc1C` the value was 1.67% (inactive); for `COc1ccc(S(=O)(=O)N2CCC(C(=O)OCC(=O)c3ccccc3)CC2)cc1[N+](=O)[O-]`, 31.7% (active). For `CCOC(=O)c1c(C)oc2cc(Sc3ccccc3)c(O)c(O)c12` the value was 2.95% (inactive); for `COc1ccc2oc(=N)c(C(=O)Nc3ccc(Br)cc3)cc2c1`, 1.15% (inactive); for `O=[N+]([O-])c1cccc(C=NN=Cc2ccccc2O)c1`, 9.24% (active). Consider `CC1(C(=O)Nc2ccc3c(c2)OCCO3)CCN1C(=O)Cc1cc(F)ccc1F` (configuration not stated), for which the activation was -0.93% (inactive). On to `CC(C)CNS(=O)(=O)c1ccc(CCC(=O)NCc2ccc(Cl)cc2)cc1`, for which the activation was 0.27% (inactive). For `Cc1ccc(S(=O)(=O)N(C)C)cc1NC(=O)COC(=O)c1c(C)noc1C` the value was -0.85% (inactive). As for `CC(C)(C)c1nnc2sc(SCC(O)=C(C#N)c3nc4ccccc4[nH]3)nn2c1=O`, the figure is -0.79% (inactive); as for `Cc1c(-c2ccccc2)n[nH]c1C(=O)N=Nc1c(O)[nH]c2ccccc12`, 17.7% (active); as for `C#Cc1ccc(NC(=O)C2(C)CCN2C(=O)Cc2ccc(-c3ccccc3)cc2)cc1` (configuration not stated), 0.34% (inactive). As for `Cc1cc(O)ccc1-c1cc(C(=O)NCc2cc(C(F)(F)F)cc(C(F)(F)F)c2)[nH]n1`, the figure is 2.75% (inactive); as for `CN(C)C(=O)c1cccc(-c2cnc3sc(NCc4ccc5c(c4)OCO5)nn23)c1`, 0.82% (inactive).

On to `Cc1cc2nc(SCCN3CCOCC3)[nH]c2cc1C`, for which the activation was 3.6% (inactive). As for `O=C(NCCN1CCOCC1)c1ccccc1N1C(=O)[C@@H]2Cc3c([nH]c4ccccc34)C(c3cccc(Cl)c3)N2C1=O` (some centres not stated), the activation is -1.7% (inactive). As for `COc1ccc(-c2cc(NC=O)c3ncc(-c4cccc(C(=O)N(C)C)c4)n3c2)c(OC)c1`, the figure is 5.89% (inactive). For `NC(Cc1ccccc1)c1csc(Nc2cc(Oc3ccccc3)ncn2)n1` (configuration not stated), the activation was 4.18% (inactive).

For `Cc1nc(C(F)(F)F)ccc1C(=O)N1CCC1(C)C(=O)NS(=O)(=O)c1ccccc1` (configuration not stated), the activation is -2.41% (inactive). `O=C(NC(=S)Nc1ccc(S(=O)(=O)Nc2ncccn2)cc1)c1cccc(Br)c1`: the activation was -2.77% (inactive). For `O=C(N/N=C\c1cccnc1)c1cc(-c2ccccc2)nc2c(Cl)cccc12`, the activation is -0.85% (inactive). On to `O=C(COC(=O)c1ccc[nH]c1=O)Nc1ccc2c(c1)OC(F)(F)O2`, for which the activation is -2.05% (inactive). As for `COc1ccc(C(C)=O)cc1COc1ccc(Cl)c(C)c1`, the figure is -1.85% (inactive). Turning to `CC1(C(=O)NS(=O)(=O)C2CC2)CCCN(C(=O)CSc2ccccc2)C1` (configuration not stated), the activation is 0.3% (inactive).
